# Results reported in PubChem BioAssay (NCI).
# About 79,000 compounds went through this panel and 15% of them were active in at least one assay; those are over-represented in the sample as a whole. Values without a mark were called inactive. Active and inactive are the calls of the source. Rule as the data show it: active = growth inhibition above about 70%; inactive = the rest.
# Columns and labels:
# [1] = NCI Yeast Anticancer Drug Screen. Data for the rad50 strain (AID 155);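 also: 0% = growth of vehicle-only cultures of the same strain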; conditions: S. cerevisiae rad50 strain growth inhibition, active compounds read high
# Outline: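 DNA repair mutant yeast, compound exposure, growth read-out; inhibition is taken relative to vehicle.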
# [2] = NCI Yeast Anticancer Drug Screen. Data for the mec2-1 strain (AID 157); conditions: S. cerevisiae mec2-1 strain, active compounds read high
# Outline: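 Yeast mec2-1 mutant treated with compound. Readout: growth inhibition vs vehicle controls.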
# [3] = NCI Yeast Anticancer Drug Screen. Data for the sgs1 mgt1 strain (AID 161);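 also: 0% = growth of cultures given vehicle only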; conditions: S. cerevisiae sgs1 mgt1 strain, active compounds read high
# Outline: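 Inhibition of yeast growth, normalised to vehicle-treated controls, is reported for a strain bearing genetic alterations in DNA damage repair.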
# [4] = NCI Yeast Anticancer Drug Screen. Data for the cln2 rad14 strain (AID 165);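 also: 0% = growth equal to vehicle treated cultures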; conditions: S. cerevisiae cln2 rad14 strain, active compounds read high
# Outline: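 cln2 rad14 yeast strain; compound exposure; growth inhibition read vs vehicle controls.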
# [5] = NCI Yeast Anticancer Drug Screen. Data for the bub3 strain (AID 167); conditions: S. cerevisiae bub3 mutant strain, active compounds read high
# Outline: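 In this screen, a yeast mutant lacking normal mitotic checkpoint function is challenged with compound. Relative growth versus vehicle gives the inhibition value.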
# [6] = NCI Yeast Anticancer Drug Screen. Data for the mlh1 rad18 strain (AID 175); conditions: S. cerevisiae mlh1 rad18 strain growth inhibition, active compounds read high
# Outline: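 Yeast w/ defined DNA-repair lesions; compound exposure; growth vs vehicle controls → % inhibition.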
# [7] = at 5.0 µM (retest, dose inferred, filed as 0.5)
# [8] = at 50.0 µM (retest, dose inferred, filed as 5.0)
SMILES,"growth inhibition [1, 7]","growth inhibition [1, 8]",growth inhibition ([1]; at 50.0 µM),"growth inhibition [2, 7]","growth inhibition [2, 8]",growth inhibition ([2]; at 50.0 µM),"growth inhibition [3, 7]","growth inhibition [3, 8]",growth inhibition ([3]; at 50.0 µM),"growth inhibition [4, 7]","growth inhibition [4, 8]",growth inhibition ([4]; at 50.0 µM),"growth inhibition [5, 7]","growth inhibition [5, 8]",growth inhibition ([5]; at 50.0 µM),"growth inhibition [6, 7]","growth inhibition [6, 8]",growth inhibition ([6]; at 50.0 µM)
COc1cc(/C=C/[N+](=O)[O-])c(OC)cc1Br,44%,58%,59.9%,27%,45%,83.3% (active),15%,87% (active),87% (active),37%,25%,73% (active),24%,75% (active),88.2% (active),38%,40%,89.2% (active)
Nc1nc(N)c(-c2ccc(Cl)c(Cl)c2)c(COc2ccc(CNC(=O)Nc3cccc(S(=O)(=O)F)c3)cc2Cl)n1,2%,11%,26.8%,-5%,10%,58.9%,-4%,6%,74.8% (active),-6%,11%,-4.6%,0%,20%,13.2%,2%,42%,66.4%
C#CC(/C=C/Cl)(CC)OC(N)=O (configuration not stated),3%,13%,1.8%,4%,5%,11.6%,3%,5%,-2%,6%,-7%,75.8% (active),0%,43%,55.9%,9%,16%,31.2%
[C-]#[O+].[C-]#[O+].[C-]#[O+].[C-]#[O+].[C-]#[O+].[Mo+2].[Mo+4].[c-]1[c-][c-][cH-][c-]1.[c-]1[c-][c-][cH-][c-]1.c1ccc([PH+](CC[PH+](c2ccccc2)c2ccccc2)c2ccccc2)cc1,82% (active),98% (active),90.5% (active),73% (active),99% (active),93% (active),91% (active),98% (active),92.3% (active),60%,98% (active),92% (active),84% (active),98% (active),92.3% (active),79% (active),98% (active),90.5% (active)
Cc1ccc2c(C)c3ccc4ccccc4c3c[n+]2c1,74% (active),94% (active),71.2% (active),65%,89% (active),83.5% (active),87% (active),95% (active),85.2% (active),51%,71% (active),52.6%,69%,88% (active),86.5% (active),52%,88% (active),72.5% (active)
CC(C)CCC1(CCSC(=O)S)C(=O)NC(=O)NC1=O,-4%,77% (active),85.3% (active),0%,62%,8.3%,4%,67%,25.8%,-4%,21%,-37.2%,-4%,65%,19.8%,-8%,70% (active),30.8%
CC(=O)Nc1c2sscc-2n(C)c1=O,98% (active),99% (active),93.2% (active),99% (active),100% (active),94.9% (active),99% (active),99% (active),94.6% (active),98% (active),99% (active),93.2% (active),97% (active),99% (active),94% (active),99% (active),99% (active),92.7% (active)
C[C@]12CC[C@H]3[C@@H](CCC4=CC(=O)CC[C@@H]43)[C@@H]1CC[C@@H]2OC(=O)N(CCCl)N=O,44%,95% (active),84.8% (active),43%,97% (active),85.3% (active),67%,97% (active),83.2% (active),68%,96% (active),79% (active),72% (active),96% (active),85.7% (active),39%,94% (active),85% (active)
CCOC(=O)[C]1([Pb]([CH3])([CH3])[CH3])N=NC(C(=O)OC)=C1C(=O)OC (configuration not stated),6%,32%,68.8%,-1%,-14%,-2.15%,2%,22%,29.8%,4%,5%,14.2%,-2%,32%,15.9%,1%,-2%,30.7%
